# Only some compounds are listed: those with a hit (about 22% of all), similar ones and a draw of the others.
# Measles CPE = protection of cells from measles virus; Measles virus-infected cells, CPE protection, absorbance; protection (pct of control), % at 4 µM; 140,000 compounds, 1.5% hits; in the data active means protection mostly above about 24%, no sharp cut-off; inactive means mostly below about 26%
# CYP2C9 inhib = blocks human cytochrome P450 2C9. P11712. CYP2C9 Supersomes, luciferin-H conversion, luminescence. inhibition, % at 5 µM. 96,000 compounds, 20% hits. AID 777;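 active means blocking of liver enzyme CYP2C9 beyond about 50% at 5 µM, limit read from the data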
# CYP2C19 inhib = blocks human cytochrome P450 2C19 | P33261 | CYP2C19 Supersomes, luciferin-H EGE luminescence, 30 min | inhibition, % at 5 µM | 96,000 compounds, 21% hits | AID 778;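 active means CYP2C19 inhibition above a set limit at 5 µM in the primary screen, cut at about 50% in these data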;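 further: plate controls were negative control wells for no effect and 2.5 mM tranylcypromine positive control for full effect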
# Target sequence (P33261 whole entry, looked up): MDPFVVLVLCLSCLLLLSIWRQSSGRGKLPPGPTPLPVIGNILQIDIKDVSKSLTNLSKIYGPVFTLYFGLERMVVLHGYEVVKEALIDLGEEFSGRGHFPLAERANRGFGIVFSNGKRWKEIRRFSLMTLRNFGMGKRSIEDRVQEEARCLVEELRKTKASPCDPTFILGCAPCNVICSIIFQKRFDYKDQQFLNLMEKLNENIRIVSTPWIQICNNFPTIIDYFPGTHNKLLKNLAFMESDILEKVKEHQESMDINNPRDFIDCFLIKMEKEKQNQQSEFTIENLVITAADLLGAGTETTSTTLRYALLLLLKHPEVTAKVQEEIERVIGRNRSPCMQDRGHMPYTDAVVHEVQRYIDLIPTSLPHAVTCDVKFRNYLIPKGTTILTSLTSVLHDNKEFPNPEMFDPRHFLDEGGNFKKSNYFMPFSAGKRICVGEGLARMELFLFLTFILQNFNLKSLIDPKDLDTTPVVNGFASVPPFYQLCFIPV
# CYP2C19 activ = cytochrome P450 2C19 (human) activation. P33261. recombinant CYP2C19, luciferin-H EGE luminescence; active compounds read high; 0 = fully inhibited enzyme, 1 = untreated enzyme. activation factor at 5 µM. 96,000 tested, under 10 active. AID 1025;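 active means activation factor of at least 2 at 5 µM in the primary screen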;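 further: 0 = wells with 2.5 mM tranylcypromine and 1 = vehicle-only wells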
# CYP2C9 activ = increases human cytochrome P450 2C9 activity. 96,000 compounds, 1.4% hits. AID 1024. activation factor at 5 µM. recombinant CYP2C9, luciferin-H conversion, luminescence; active compounds read high; factor 1 = untreated enzyme, 0 = blocked;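 active means activation factor of 2 or more for CYP2C9 at a 5 µM dose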;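 further: 0 = sulfaphenazole-blocked wells and 1 = vehicle-only wells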
# Numbers without * were called inactive; . = not tested or not shown.
SMILES,Measles CPE,CYP2C9 inhib,CYP2C19 inhib,CYP2C19 activ,CYP2C9 activ
Cc1ccc(S(=O)(=O)C2(C(=O)Nc3nccs3)CC2)cc1,3.1,15.6,34.3,0.7,0.8
CCOC(=O)C1CN(S(=O)(=O)c2ccc(OC)cc2)c2cc(CC(=O)OC)ccc2O1 (stereo not drawn),9.7,29.7,92.7*,0.1,0.7
Nc1nnnn1CC(=O)OCc1cccc(Br)c1,8.2,-159.6,35.6,0.6,2.6*
CCOC(=O)c1sc2nc(NC(=O)COc3ccccc3)sc2c1C,13.8,86.2*,51.3*,0.5,0.1
Cc1cc(NCc2ccccn2)ccc1Br,15.2,22.9,62.9*,0.4,0.8
CC1(C)Cc2c(cnn2-c2ccccc2)C(=O)/C1=N\NC(=O)c1ccccc1O,10.3,23.5,51.1*,0.5,0.8
CCCCCn1c(SCCc2ccccc2)nc2c1c(=O)[nH]c(=O)n2C,5.8,60.9*,39.7,0.6,0.4
Cc1sc2nc(SC(C)C)nc(N)c2c1C,4.3,16.2,20.3,0.8,0.8
O=C(CSc1nnc2c(Cl)cc(Cl)cn12)NC1CCS(=O)(=O)C1 (stereo not drawn),2.4,25.7,8.1,0.9,0.7
COc1ccc(CCC(N)=O)cc1OC,27.3*,18.8,-17.4,1.2,0.8
Clc1cccc(Cl)c1CON/C=N/c1ncnc2sccc12,30.3,2.8,16.1,0.8,1
CCSc1nnc(NC(=O)CSc2nccn2-c2cc(C)cc(C)c2)s1,16.0,50.0*,18.4,0.8,0.5
CCOc1ccc(N/N=C(/C#N)C(N)=O)cc1,10.5,-0.3,1.7,1,1
COc1ccc(S(=O)(=O)N2CCCCC2)cc1NS(=O)(=O)c1cc(Cl)ccc1Cl,13.0,.,.,.,.
COC(=O)c1ccc2c(=O)n(CC3CCCO3)c(SCC(=O)Nc3ccccc3Cl)nc2c1 (stereo not drawn),3.7,49.1,36.9,0.6,0.5
Cc1ccc(C(=O)N2CCN(c3ccc([N+](=O)[O-])c(NCc4ccco4)c3)CC2)cc1,12.6,74.5*,45.5,0.5,0.3
O=C(c1cccc(Cl)c1)N1CCN(Cc2ccccc2F)CC1,0.6,79.2*,97.0*,0,0.2
CSc1nc(N)c2c3c(sc2n1)COC(C(C)C)C3 (stereo not drawn),4.3,12.0,94.5*,0.1,0.9
COCc1cc(C)nc(N2CCc3ccccc32)c1C#N,15.8,18.8,29.9,0.7,0.8
O=C(NCc1cccnc1)C1CCN(S(=O)(=O)N2CCC3(CC2)OCCO3)CC1,10.8,-6.4,-11.8,1.1,1.1
CCn1c(C)c(C(C)=O)c(N2CCN(c3ccc(F)cc3)CC2)nc1=S,5.6,-4.9,3.3,1,1
O=C(Nc1ccc2nsnc2c1)c1cccs1,13.6,21.6,55.0*,0.4,0.8
CC1=C(C#N)CCC(=O)N1Cc1ccc(C)cc1,6.6,18.3,60.8*,0.4,0.8
O=C(C1CCN(c2nnnn2-c2ccccc2)CC1)N1CCN(c2ccccc2)CC1,5.5,23.9,17.1,0.8,0.8
COc1ccccc1-c1c(C)oc2cc(OC(=O)c3ccco3)ccc2c1=O,9.7,55.2*,63.7*,0.4,0.4
SMILES,Measles CPE,CYP2C9 inhib,CYP2C19 inhib,CYP2C19 activ,CYP2C9 activ
COc1cccc(C2C(C(N)=O)=C(C)Nc3nc(-c4ccccc4Cl)nn32)c1 (stereo not drawn),0.5,33.8,60.4*,0.4,0.7
CCCC(=O)Nc1cccc(NC(=O)c2ccc3c(c2)OCO3)c1,6.0,52.4*,43.8,0.6,0.5
O=C(c1cccs1)N1CCN(Cc2cccnc2)CC1,7.3,36.9,82.9*,0.2,0.6
O=C(NCc1ccco1)c1ccccc1-c1nc(-c2ccccc2)no1,18.5,54.1*,32.1,0.7,0.5
Cc1ccc(S(=O)(=O)N(C)CC(=O)Nc2ccncc2)cc1,13.4,62.8*,100.0*,0,0.4
COc1cccc(Nc2nc(-c3cccc(N4C(=O)c5ccccc5C4=O)c3)cs2)c1,5.5,62.5*,26.5,0.7,0.4
Cc1c(-c2ccco2)[n+](=O)c2c(n1[O-])CCC2,18.6,-4.3,7.7,0.9,1
FC(F)(F)c1nnc(-c2ccccc2)nc1Oc1ccc(Cl)cc1Cl,5.0,33.4,60.9*,0.4,0.7
O=C(NCc1ccco1)c1ccc(Cl)c(S(=O)(=O)N2CCOCC2)c1,26.5,30.5,32.3,0.7,0.7
COC(=O)c1c(C)oc2ccc(N(C(=O)c3ccncc3)S(=O)(=O)c3ccc4ccccc4c3)cc12,2.8,.,.,.,.
CC1=CC(=C(C#N)c2nc3ccccc3s2)C=C(C)N1Cc1ccco1,5.2,25.8,16.4,0.8,0.7
CC(NC(=O)c1ccccc1NC(=O)CSc1nnnn1C)c1ccccc1 (stereo not drawn),17.1,62.0*,11.7,0.9,0.4
c1ccc(C(c2c[nH]c3ccccc23)c2c[nH]c3ccccc23)nc1,3.9,94.6*,53.6*,0.5,0.1
Fc1cccc(Cl)c1-c1nnc2ccc(N3CCOCC3)nn12,4.9,49.3,42.3,0.6,0.5
Cn1c(C(=O)OCC(=O)NCC2CCCO2)cc2sccc21 (stereo not drawn),10.3,.,.,.,.
CCC(C(=O)NC1CCCCC1)n1c(SCc2cccc(F)c2)nc2ccncc21 (stereo not drawn),3.9,.,.,.,.
CC(C)CNC(=O)COC(=O)c1cc(Cl)cc(Cl)c1N,20.2,-93.6,65.7*,0.3,1.9
O=C(Nc1cccnc1)C1OCCc2ccccc21 (stereo not drawn),20.3,-12.3,5.5,0.9,1.1
O=C(COC(=O)c1ccc2c(c1Cl)C(=O)c1ccccc1C2=O)NC1CCCCC1,6.5,.,.,.,.
Cc1ccccc1NC(=S)NC(=O)c1cncc(Br)c1,5.7,.,.,.,.
COc1ccc(-c2cc3nc(C)cc(NCCO)n3n2)cc1,11.5,19.1,-2.0,1,0.8
CC1CCN(C(c2ccc(N(C)C)cc2)c2nnnn2Cc2ccc(F)cc2)CC1 (stereo not drawn),10.9,-6.8,25.8,0.7,1.1
Cc1sc(NC(=O)c2ccc(OCC(C)C)cc2)c(C(N)=O)c1-c1ccc(Cl)cc1Cl,2.1,68.5*,12.2,0.9,0.3
COc1ccc(OC)c(C(=O)COC(=O)C2CC3CCCC(C2)C3=O)c1 (stereo not drawn),8.2,-44.7,50.5*,0.5,1.4
COc1ccc(NC(=O)C2CCCN(S(=O)(=O)c3cccs3)C2)cc1OC (stereo not drawn),3.7,31.0,23.8,0.8,0.7
SMILES,Measles CPE,CYP2C9 inhib,CYP2C19 inhib,CYP2C19 activ,CYP2C9 activ
O=C(COc1ccccc1)N(CCc1ccccc1)c1nc(-c2ccc(F)cc2)cs1,.,80.6*,3.3,1,0.2
O=C(Nc1ccccc1C(=O)OCC(=O)N1CCc2ccccc2C1)c1ccco1,16.7,87.0*,65.1*,0.3,0.1
COc1cccc(OC)c1C(=O)N1CCN(c2ccccn2)CC1,20.4,6.8,25.0,0.8,0.9
COc1ccc(CCCc2nnc(SCC(=O)Nc3ccc(C)c(C)c3)o2)cc1,16.1,10.0,26.2,0.7,0.9
Cc1ccc(S(=O)(=O)NC(CC(=O)N2CCc3ccccc32)c2ccco2)cc1 (stereo not drawn),3.2,39.5,33.3,0.7,0.6
N#Cc1nc(COc2ccccc2Cl)oc1NCc1cccnc1,16.2,35.5,91.4*,0.1,0.6
